Counter-ions that a name gives are not always drawn.
Tested on: Danio rerio larvae (5 dpf)
Assay: 1-h baseline activity (% time moving, periods 1-6) minus DMSO control (percentage points); higher = more locomotor activity than DMSO larvae
Conditions: 10 µM; exposure time: 3 h pre-incubation + 3 h imaging
Procedure: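 Wild-type 5 dpf zebrafish larvae (n=48 per drug, 96-well plates, 28.5 °C) were exposed to Tocris FDA-approved library compounds at 10 µM (0.1% DMSO) for 3 h before and 3 h during imaging. Images were taken every 6 s during visual and acoustic stimuli, and larvae were tracked with Z-LaP Tracker. Each measure is the treated-group mean minus the DMSO control mean (n=844), in percentage points. This mapping covers compounds with 5-character plate codes.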

Compound	1-h baseline activity
COc1ccc(C(CN(C)C)C2(O)CCCCC2)cc1 (stereo unspecified) [Venlafaxine hydrochloride]	-22.8

Source: the supplement of paper PMC9950053
